Assay outcomes: PubChem, National Center for Advancing Translational Sciences (NCATS)
HepG2 viability: qHTS for Inhibitors of TGF-b: Cytotox Counterscreen; HepG2 CAGA-GFP viability, ATP luminescence, 18 h; actives 0.76% (n = 410,000); AID 588856, 2011; Potency, µM (highest dose often 46.1 µM), without a hit: at the top dose activity change, negative = cytotoxicity, usual class: cytotoxic; further: potency means the concentration at half of the fitted maximal effect
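HepG2 CAGA-GFP cells (1000/well, DMEM with 1% FBS) received compound, then TGF-beta at 500 pg/mL final, and were incubated 18 hours at 37 degrees C. Viability was read by CellTiter-Glo luminescence. Media-only wells were set as complete cell-killing and DMSO as no toxicity.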
ATXN2 expr inh: Primary qHTS for Inhibitors of ATXN expression. AID 1745845, 2022. HEK-293 ATXN2-luciferase reporter, luminescence, 24 h. Potency, µM (top dose mostly 57 µM), for inactives: top-dose activity change, negative = inhibition, most hits filed as inhibitors. actives 0.72% (n = 360,000); further: potency means the concentration at half of the fitted maximal effect; on the % scale 0 is the no-effect control and ±100 the full control effect; nearly all actives have a fitted effect of over 55% in size
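qHTS (up to 57 uM final) was run with 24 h compound exposure of reporter cells at 37 °C. Each well was multiplexed: SteadyGlo luminescence measured ATXN2-luciferase expression after a fluorogenic Gly-Phe-AFC viability readout (25 uM final).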
IL1B secr inh: qHTS for Inhibitors of Inflammasome Signaling: IL-1-beta AlphaLISA Primary Screen; activity change, % at 57.5 µM; actives 4.7% (n = 360,000); THP-1 LPS/ATP IL-1B secretion, AlphaLISA, 16 h; hits give low values; in the data active means activity change below about -50%; inconclusive means mostly about -30% to -49%; further: on the % scale 0 is the no-effect control and ±100 the full control effect
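THP-1 cells pretreated 1 hr with compounds (up to 57.5 uM final), then stimulated with LPS (250 ng/mL final) plus ATP (1.25 mM final); secreted IL-1B measured by AlphaLISA after 16 hr, decreased signal indicating inhibition.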
ATXN viability: Viability Counterscreen for Primary qHTS for Inhibitors of ATXN expression; S2 cells (HEK-293 line with an ATXN2-luciferase reporter) viability, CellTiter-Fluor protease fluorescence, 24 h; Potency, µM (highest dose often 56.7 µM), actives largely listed as cytotoxic; actives 0.49% (n = 400,000); AID 651635, 2014; further: potency means the concentration at half of the fitted maximal effect; nearly all actives have a fitted effect of over 40% in size
TGFb inhibitor: qHTS for Inhibitors of TGF-b | HepG2 CAGA-GFP TGF-b/SMAD3 reporter, GFP fluorescence, 18 h; TGF-beta stimulated, 500 pg/mL final | Potency, µM (series often up to 46.1 µM), for the others: at the highest dose activity, negative = inhibition, hits mostly inhibitors | actives 1.2% (n = 410,000); further: potency means the concentration at half of the fitted maximal effect; on the % scale 0 is the no-effect control and ±100 the full control effect; nearly all actives have a fitted effect of over 65% in size
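Inhibition of TGF-beta-driven CAGA-GFP reporter expression in HEPG2 cells is measured by cellular GFP fluorescence after 18 h stimulation with 500 pg/mL recombinant TGF-beta in 1% FBS medium at 37 degrees C.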
Starred values were filed as active, the others as inactive; i = inactive; ? = inconclusive; nt = no result shown; [ ] = another dose, or the depositor's remark. A selection: hits, their analogues and other compounds. The true share with any hit is near 5.7%. Unless noted, the call rests on the fitted dose curve; in most records, active means well fitted curve in the direction sought with a large enough effect; inconclusive means small, poorly fitted or top-dose-only effect, or another doubt; inactive means no such curve, though single readings can be large; an effect the other way counts as inactive or inconclusive.

SMILES	HepG2 viability	ATXN2 expr inh	IL1B secr inh	ATXN viability	TGFb inhibitor
Cc1ccc(N2C=Nc3ccc(C)c4nc(C)cc2c34)cc1	-27.5%	-25.3%	-51.6*	i	0.5%
COc1ccc(/C=N/NC(=O)c2ccc(Cn3cc([N+](=O)[O-])cn3)o2)cc1O	3.8%	6.8%	2.8	i	33.8%
c1ccc(OCCNc2nc(NCC3CC3)nc3ccsc23)cc1	-35.7%	-33.8%	?	?	?
C/C(O)=c1/ccc2cccc3nc(C)nc1c23	-0.6%	-12.2%	-52.7*	nt	-0.2%
COc1ccc(S(=O)(=O)N2CCN(C(=S)NCCc3ccccc3)CC2)cc1	10.6%	-0.6%	0.0	i	-8.9%
Cc1cc(C(=O)CSc2nc(N)cc(=O)[nH]2)c(C)n1CC1CCCO1 (stereo unspecified)	-10.8%	-5.6%	15.0	i	-20.0%
Cc1ccc(-n2cccc2C(=O)NS(=O)(=O)c2ccc(C)cc2)cc1	5.0%	13.5%	11.6	i	-1.1%
COc1cc(OC)cc(C(=O)NCC2Cc3cccc(-c4nc(C)cnc4C)c3O2)c1 (stereo unspecified)	nt	nt	nt	i	nt
N#Cc1ccc(OCC(O)CN2CCN(CC(O)COc3ccc(C#N)cc3)CC2)cc1 (stereo unspecified)	0.6%	-36.1%	15.9	i	-0.4%
Cc1ccc(CS(=O)(=O)c2ncc(Cl)c(C(=O)Nc3nc4ccc(F)cc4s3)n2)cc1	-39.5%	-26.2%	nt	?	?
Cc1ccc(S(=O)(=O)N2CCCc3cc(NS(=O)(=O)c4ccccc4)ccc32)cc1	1.0%	0.0%	nt	nt	15.8µM*
O=C(CN1C(=O)COc2ccc(S(=O)(=O)NC3CCCC3)cc21)Nc1ccc(Cl)cc1F	15.8µM*	-1.9%	nt	i	?
N#C/C(=C\c1ccc(N2CCOCC2)o1)c1ccccc1	-55.4%	186.9%	-83.5*	i	?
COc1cc(C2CC(c3cccs3)=NN2C(=O)CCl)ccc1OC(F)F (stereo unspecified)	6.31µM*	?	-103.0*	nt	6.31µM*
Cc1c(O)ccc2c(CN3CCN(C/C=C/c4ccccc4)CC3)cc(=O)oc12	-6.3%	?	-76.7*	nt	-19.3%
COCc1ccc(CN2CCc3c([nH]c4ccccc34)C2C(C)(C)C)o1 (stereo unspecified)	-14.5%	4.5%[11.3 µM]	-52.6*	i	?
CC(C)(C)OC(=O)N1CCC(c2c(C(=O)NCC3CCN(C4CCCC4)C3)cnn2-c2cccc(Cl)c2)CC1 (stereo unspecified)	-38.3%	?	-56.4*	?	?
N#C/C(=C\c1cc([N+](=O)[O-])ccc1Cl)C(N)=O	0.5%	-17.3%	-88.8*	i	5.7%
Cc1cccc(NC(=O)c2sc3cccc(Cl)c3c2Cl)c1	-4.6%	nt	nt	nt	-6.4%
COc1ccc(CNC(=O)c2ccc(CN3C(=O)C(C)=C(c4ccc(C)cc4)S3(=O)=O)cc2)cc1	-12.7%	nt	nt	nt	-23.9%
Cn1cc(CN2CCC(C(=O)NC(c3ccc(F)cc3)c3ccc4ccccc4n3)CC2)c2ccccc21 (stereo unspecified)	10µM*	28.2µM*	-80.7*	28.2µM*	?
CC1C(c2ccccc2)N(C)C(c2ccccc2)CC1(O)c1ccccc1 (stereo unspecified)	22.4µM*	?	-0.9	?	?
CCC[C@@H](CN1CCC[C@H]1CN1C(N)=NC[C@@H]1Cc1ccccc1)N1C[C@@H]([C@H](C)CC)N(CCc2ccc(Cl)c(Cl)c2)C1=N	-24.3%	-11.8%	?	i	-4.3%
CCN(C(=O)c1cn(CC(C)C)c(=O)c2cc(OC)c(OC)cc12)c1cc(OC)ccc1OC	-27.7%	-7.5%	nt	i	?
CCN(CC)C(=O)c1sc2c(c1C)c(=O)n(-c1ccc(C)c(C)c1)c(=O)n2CC(=O)Nc1ccc(F)cc1	-57.5%	-19.7%	nt	?	-1.3%
OC(CNCc1ccco1)Cn1c2ccc(Br)cc2c2cc(Br)ccc21 (stereo unspecified)	-90.0%	?	-59.0*	?	?
CCOc1ccc(NC(=O)Nc2cc(OCC(F)(F)F)cc(OCC(F)(F)F)c2)cc1	-16.2%	-15.8%	-2.5	i	-15.8%
Cc1cc(C)c(S(=O)(=O)NCC(c2cccs2)S(=O)(=O)c2ccccc2)c(C)c1 (stereo unspecified)	6.31µM*	nt	nt	nt	5.62µM*
CCCCn1c2ccc(F)cc2c2nnc(SCCN3CCCCC3)nc21	4.3%	5.5%	2.9	?	128.7%
